Data on five compounds can be found in PubChem BioAssay.

Structures are written as SMILES. Active and inactive are the calls of the source. Unless noted, the rule behind the calls is not given here.

Test [1] in a line: anti-His antibody binders, primary screen, artefact control for SMM control protein annotation, biochemical, small-molecule microarray, 635 nm fluorescence (AID 1128).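 Note: score merges feature fluorescence with signal-to-noise for each printed compound spot.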 Particulars: anti-His Alexa647 antibody binding, higher = more signal.
Test [2] deals with Human papillomavirus type 1a E7 protein (residues 1-88). Nature of the test: HPV1a E7 small-molecule binders, primary screen, biochemical, small-molecule microarray, residues 1-88, 635 nm (AID 1129). Conditions: small-molecule microarray binding, fluorescence 635 nm; higher = more signal.
The target in test [3] is Focal adhesion kinase 1 (Homo sapiens) (UniProt Q05397). In words: small-molecule microarray binders of FAK, primary screen, biochemical, 635/667 nm fluorescence, BSA, DTT (AID 1130).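 Note: composite of spot emission at 667 nm and signal to noise over triplicate slides.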 Conditions: PTK2 binding, 635 nm fluorescence, higher = more signal.
Sequence of Focal adhesion kinase 1 (Homo sapiens) (Q05397 whole entry, looked up): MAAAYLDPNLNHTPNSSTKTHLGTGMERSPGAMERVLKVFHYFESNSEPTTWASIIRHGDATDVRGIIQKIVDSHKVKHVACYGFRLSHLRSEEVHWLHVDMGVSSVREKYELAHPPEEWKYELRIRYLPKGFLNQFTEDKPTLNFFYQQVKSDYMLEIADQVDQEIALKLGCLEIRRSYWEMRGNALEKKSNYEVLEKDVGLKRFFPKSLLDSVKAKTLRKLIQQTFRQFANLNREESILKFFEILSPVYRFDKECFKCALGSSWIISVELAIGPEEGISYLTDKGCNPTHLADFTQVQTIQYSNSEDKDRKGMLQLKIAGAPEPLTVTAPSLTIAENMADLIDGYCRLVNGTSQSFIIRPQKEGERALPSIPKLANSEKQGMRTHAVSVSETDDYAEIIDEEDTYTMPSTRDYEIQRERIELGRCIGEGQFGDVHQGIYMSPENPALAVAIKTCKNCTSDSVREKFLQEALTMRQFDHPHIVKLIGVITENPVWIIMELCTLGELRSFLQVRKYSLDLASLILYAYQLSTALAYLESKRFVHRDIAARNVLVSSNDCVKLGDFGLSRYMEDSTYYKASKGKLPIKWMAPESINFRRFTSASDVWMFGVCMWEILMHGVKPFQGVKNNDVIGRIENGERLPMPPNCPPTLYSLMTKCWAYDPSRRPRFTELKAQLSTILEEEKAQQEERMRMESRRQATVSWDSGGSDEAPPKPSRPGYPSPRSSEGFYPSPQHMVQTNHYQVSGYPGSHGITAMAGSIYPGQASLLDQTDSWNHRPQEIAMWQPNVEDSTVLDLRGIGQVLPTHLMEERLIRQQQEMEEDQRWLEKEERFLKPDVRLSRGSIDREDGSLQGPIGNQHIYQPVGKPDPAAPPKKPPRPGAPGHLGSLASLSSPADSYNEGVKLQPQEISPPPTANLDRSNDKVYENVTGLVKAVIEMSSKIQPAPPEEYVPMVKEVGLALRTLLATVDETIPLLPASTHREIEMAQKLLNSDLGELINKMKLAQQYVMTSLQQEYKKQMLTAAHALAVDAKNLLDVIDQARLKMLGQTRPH
For test [4], the system named is Fibrinogen (Alexa647-labelled). In words: fibrinogen binders on compound microarrays, profiling panel, artefact control for SMM control-protein annotation, biochemical, small-molecule microarray, 635/667 nm fluorescence (AID 1131).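 Note: z-score merges 667 nm fluorescence with per-spot signal-to-noise over triplicate slides.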 Particulars: fibrinogen-A647 binding fluorescence, higher = more signal.
In test [5] the target is Follistatin (Homo sapiens) (UniProt P19883). In words: follistatin binders on small-molecule microarrays, primary screen, biochemical, small-molecule microarray, 635/667 nm fluorescence (AID 1132). Conditions: FST binding, 635 nm fluorescence, higher = more signal.
Sequence of Follistatin (Homo sapiens) (P19883 whole entry, looked up): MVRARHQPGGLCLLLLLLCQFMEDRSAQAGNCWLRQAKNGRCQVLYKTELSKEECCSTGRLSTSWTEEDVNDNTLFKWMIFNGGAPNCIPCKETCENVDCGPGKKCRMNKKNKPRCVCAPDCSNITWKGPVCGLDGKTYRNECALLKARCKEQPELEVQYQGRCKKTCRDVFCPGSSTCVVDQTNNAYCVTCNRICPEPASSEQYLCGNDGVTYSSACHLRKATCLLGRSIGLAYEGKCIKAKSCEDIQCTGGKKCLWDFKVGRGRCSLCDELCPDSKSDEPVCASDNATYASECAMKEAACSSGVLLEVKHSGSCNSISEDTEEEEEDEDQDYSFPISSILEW
The target in test [6] is Fibroblast growth factor 2 (Homo sapiens) (UniProt P09038). Nature of the test: FGF2 binders on small-molecule microarrays, primary screen, biochemical, small-molecule microarray, 635/667 nm fluorescence (AID 1133). Conditions: small-molecule microarray binding, FGF2, fluorescence 635/667; higher = more signal.
Sequence of Fibroblast growth factor 2 (Homo sapiens) (P09038 whole entry, looked up): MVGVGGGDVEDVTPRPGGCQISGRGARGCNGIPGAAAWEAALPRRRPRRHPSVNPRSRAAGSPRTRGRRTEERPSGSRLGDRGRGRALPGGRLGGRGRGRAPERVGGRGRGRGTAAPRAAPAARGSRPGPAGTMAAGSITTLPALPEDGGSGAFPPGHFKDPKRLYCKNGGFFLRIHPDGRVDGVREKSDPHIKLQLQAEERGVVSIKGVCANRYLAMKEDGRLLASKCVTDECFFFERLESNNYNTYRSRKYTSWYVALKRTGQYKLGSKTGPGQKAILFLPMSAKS
Test [7] in a line: mitochondrial membrane potential change in A549 cells, profiling panel, cell-based, JC-1 fluorescence, basal, 24 h, 100 nL (AID 1138).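 Note: A549 lung adenocarcinoma cells under basal conditions with no added stimulus; test concentration not given here.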 Conditions: higher = more signal.
Test [8] deals with Lefty1. Nature of the test: Lefty1 binders on small-molecule microarrays, primary screen, biochemical, small-molecule microarray, 635/667 nm fluorescence (AID 1139). Particulars: small-molecule microarray binding, fluorescence 635/667; higher = more signal.
Test [9] concerns wheat germ agglutinin (Triticum aestivum), Alexa647-labelled. In words: wheat germ agglutinin binders on compound microarrays, profiling panel, artefact control for SMM control-protein annotation, biochemical, small-molecule microarray, 635/667 nm fluorescence (AID 1140).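 Note: score merges 667 nm feature emission with signal to noise over triplicate slides.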 Particulars: WGA-A647 binding, 635 nm fluorescence, higher = more signal.
The target in test [10] is Luciferin 4-monooxygenase (Photinus pyralis) (UniProt P08659). Nature of the test: firefly luciferase enzyme inhibitors, primary screen, biochemical, luminescence, purified enzyme, 2006 set (AID 1141).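 Note: cell-free assay with purified firefly luciferase at 100 ng per well in PBS; test concentration not given here.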 Conditions: SteadyGlo luminescence, 30 min, higher = more signal, called active from +8 up or from −8 down.
Sequence of Luciferin 4-monooxygenase (Photinus pyralis) (P08659 whole entry, looked up): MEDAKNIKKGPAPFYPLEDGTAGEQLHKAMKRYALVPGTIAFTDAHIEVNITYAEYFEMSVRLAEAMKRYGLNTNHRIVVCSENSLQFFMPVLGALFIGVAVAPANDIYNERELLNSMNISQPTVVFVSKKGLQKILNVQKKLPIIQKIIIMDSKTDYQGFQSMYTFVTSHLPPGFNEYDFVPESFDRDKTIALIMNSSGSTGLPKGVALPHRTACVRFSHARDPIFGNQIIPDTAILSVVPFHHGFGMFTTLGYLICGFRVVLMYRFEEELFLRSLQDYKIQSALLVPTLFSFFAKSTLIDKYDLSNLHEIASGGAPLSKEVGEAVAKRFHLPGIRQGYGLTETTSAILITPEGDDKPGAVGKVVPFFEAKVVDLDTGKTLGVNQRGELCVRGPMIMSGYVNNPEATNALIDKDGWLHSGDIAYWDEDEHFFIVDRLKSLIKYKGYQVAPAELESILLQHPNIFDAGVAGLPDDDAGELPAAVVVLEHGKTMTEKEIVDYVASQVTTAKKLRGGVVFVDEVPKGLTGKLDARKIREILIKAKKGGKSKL
The subject of test [11] is Wnt5a (protein binding on small-molecule microarray). In words: Wnt5a binders on small-molecule microarray, primary screen, biophysical, 635/667 nm fluorescence (AID 1142).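 Note: fluorescence read at 667 nm with signal to noise per printed feature.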 Conditions: 635 nm fluorescence, higher = more signal.
The nature of test [12]: cell viability in Huh7 cells, primary screen, cytotoxicity control for HCV replication inhibitor project, CellTiter-Glo luminescence, basal, 48 h (AID 1143).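 Note: Huh7 hepatoma cells carrying a hepatitis C replication reporter with no stimulus; test concentration not given here.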 Conditions: Huh7 HCV replicon, higher = more signal, called active from +8 up or from −8 down. In general terms: Cellular ATP, detected with luciferase, serves as a proxy for viable cell number.
A short description of test [13]: P. aeruginosa biofilm formation inhibitors, primary screen, PAO1 strain, BacTiter-Glo luminescence, LB-PBS (AID 1144). Conditions: 12 h, higher = more signal.
A short description of test [14]: CREB reporter modulators without forskolin, primary screen, cell-based, PC12, CRE-LacZ reporter, unstimulated (AID 1145). Particulars: no forskolin, luminescence, 4.5 h, higher = more signal, called active from +8 up or from −8 down.
Test [15] is described as follows: CREB reporter modulators under forskolin, primary screen, cell-based, PC12, CRE-LacZ reporter, forskolin-stimulated (AID 1146).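 Note: PC12 cells with 6xCRE LacZ reporter stimulated by forskolin 10 µM; beta-galactosidase reporter signal reflecting CREB driven transcription.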 Conditions: luminescence, 4.5 h, higher = more signal, called active from +8 up or from −8 down.
For test [16], the target named is Streptavidin (Streptomyces avidinii) (UniProt P22629). Nature of the test: streptavidin binders on small-molecule microarray, primary screen, artefact control for SMM compound annotation, biophysical, 635/667 nm fluorescence (AID 1147).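 Note: signal reflects streptavidin binding to arrayed compounds as a control protein.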 Conditions: streptavidin binding, higher = more signal.
Sequence of Streptavidin (Streptomyces avidinii) (P22629 whole entry, looked up): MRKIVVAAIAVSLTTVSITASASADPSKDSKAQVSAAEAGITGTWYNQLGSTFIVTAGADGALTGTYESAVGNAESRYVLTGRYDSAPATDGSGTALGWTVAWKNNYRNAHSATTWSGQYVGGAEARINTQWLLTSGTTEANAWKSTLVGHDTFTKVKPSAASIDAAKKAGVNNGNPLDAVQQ
Test [17] can be described thus: small-molecule binders of probe aInhba, primary screen, biochemical, small-molecule microarray, 635/667 nm fluorescence (AID 1148).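 Note: score merges 667nm spot fluorescence with signal-to-noise for antibody binding to printed compounds.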 Particulars: higher = more signal.
The target in test [18] is Torsin-1A (Homo sapiens) (UniProt O14656). In words: torsin A binders from cell lysate, primary screen, small-molecule microarray, wild-type, 635/667 nm (AID 1149). Particulars: COS7 hTOR1A-WT lysate, 635 nm fluorescence, higher = more signal.
Sequence of Torsin-1A (Homo sapiens) (O14656 whole entry, looked up): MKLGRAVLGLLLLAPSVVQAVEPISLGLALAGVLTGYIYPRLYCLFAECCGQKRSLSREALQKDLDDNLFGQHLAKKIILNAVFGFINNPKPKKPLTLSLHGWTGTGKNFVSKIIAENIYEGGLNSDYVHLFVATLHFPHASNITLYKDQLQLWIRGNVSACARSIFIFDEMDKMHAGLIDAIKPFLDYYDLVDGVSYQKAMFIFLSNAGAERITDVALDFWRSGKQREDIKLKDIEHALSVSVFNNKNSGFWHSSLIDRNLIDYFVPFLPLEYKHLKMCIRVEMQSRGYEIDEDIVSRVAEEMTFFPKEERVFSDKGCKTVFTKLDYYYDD
The target is the same in test [19]. Nature of the test: small-molecule binders of mutant TOR1A in lysate, primary screen, cell lysate, small-molecule microarray, COS7 lysate, 635/667 nm fluorescence (AID 1150).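 Note: score pools 667 nm emission and signal to noise measuring lysate protein binding.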 Particulars: COS7 hTOR1A mutant lysate, 635 nm fluorescence, higher = more signal.
Test [20] relates to Sonic hedgehog protein (Shh). Nature of the test: small-molecule binders of Shh protein, primary screen, biochemical, small-molecule microarray, 635/667 nm fluorescence (AID 1151).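 Note: Shh protein binding to compounds spotted on small-molecule microarray slides; score combines spot fluorescence intensity with signal-to-noise across triplicate slides.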 Particulars: small-molecule microarray binding, 635 nm fluorescence; higher = more signal.

As for `C=C[C@@H](C)[C@@H](OC(=O)Nc1ccc(OC)cc1)c1ccc(O)c2ccccc12`, the composite z-score in [1] is 0.305; in [2], 0.52; in test [3], -0.209; in [4], 0.521; in test [5] it was 1.16; in [6], 1.22. Also, the composite z-score was 0.676 in test [8]; 0.449 in test [9]; -0.124 in test [11]; 0.0646 in [16]; -0.154 in test [17]; 0.15 in test [18]. Further, the composite z-score in [19] is -0.0324; in [20] it was 1.53. The z-score in [7] was -1.38; in [10], -5.76 (inactive); in test [12] it was -5.48 (inactive); in [13], -0.901 (inactive); in test [14], 0.758 (inactive); in test [15], 0.999 (inactive).
With `CC1CC/C=C\[C@H]2OC34C=CCN(CCN5CCOCC5)C(=O)[C@H]3N(CCCCCO)C(=O)[C@@H]4C2C(=O)O1` (stereo not given in full), the composite z-score in test [1] was -0.417; in [2] it was -1.44; in test [3], -0.197; in [4] it was -1.2; in test [5], -0.381; in test [6], -0.206. For the same compound, the composite z-score in test [8] was -0.376; in test [9], -0.577; in test [11], 0.06; in test [16] it was -0.488; in test [17], -0.327; in [18] it was -0.0591. The composite z-score was -0.352 in [19] and 0.322 in test [20]. Besides, the z-score in test [7] is -0.485; in test [10], -0.115 (inactive); in test [12] it was 0.362 (inactive); in test [13], 0.658 (inactive); in test [14], 0.0645 (inactive); in test [15] it was 0.259 (inactive).
As to `O=C(NCC(F)(F)F)[C@@H]1c2ccccc2C(=O)N(Cc2ccccc2)[C@H]1c1ccc(CO)cc1`, the composite z-score was 1.52 in test [1]; -1.3 in test [2]; -0.813 in [3]; -1.17 in test [4]; -1.25 in test [5]; -1.34 in test [6]. The composite z-score is -1.57 in [8]; -0.595 in test [9]; -0.18 in test [11]; -0.27 in test [16]; -0.214 in test [17]; 0.111 in test [18]. In addition, the composite z-score in [19] is 0.0036; in test [20], -0.911. The z-score is 0.764 in [7]; -0.363 (inactive) in [10]; -0.223 (inactive) in test [12]; -0.0791 (inactive) in test [13]; -0.269 (inactive) in test [14]; -0.461 (inactive) in [15].
Turning to `C=C(C(=O)CC[C@@H](OC(C)=O)c1ccc(OCCO)cc1)C(C)C`, the composite z-score stood at 0.521 in test [1]; 0.0161 in test [2]; 0.019 in test [3]; 0.933 in test [4]; 0.627 in [5]; 1.29 in [6]. The composite z-score in test [8] was -0.12; in test [9], 0.0487; in test [11], 0.177; in [16] it was -0.41; in [17], -0.148; in [18], 0.698. For the same compound, the composite z-score in test [19] was 1.02; in test [20], 0.0191. The z-score in test [7] was -0.316; in [10], -1.08 (inactive); in test [12], 0.118 (inactive); in [13], -0.73 (inactive); in test [14] it was 1.68 (inactive); in [15], 1.05 (inactive).
Take `CCCNC(=O)[C@@]1(C)c2ccccc2C(=O)N(Cc2cc(F)cc(C(F)(F)F)c2)[C@H]1c1ccc(CO)cc1`: the composite z-score in [1] is 0.858; in test [2], -0.331; in test [3], -0.527; in [4] it was -1.73; in test [5], -0.839; in test [6], -0.812. For the same compound, the composite z-score in test [8] is -0.662; in test [9], 0.932; in test [11] it was -0.283; in test [16] it was -0.767; in [17], -0.175; in test [18] it was -2.08. Moreover, the values for the composite z-score in test [19] and in test [20] were 0.779 and 0.011, respectively. Moreover, the z-score is -0.394 in [7]; 0.942 (inactive) in test [10]; -3.38 (inactive) in [12]; -1.09 (inactive) in [13]; 0.208 (inactive) in test [14]; -0.173 (inactive) in test [15].
